The entries come from a sample that favours hits as a whole.
DUX4 txn inh: blocks DUX4-driven transcriptional activation; 293T-iDUX4 ZSCAN4-Gaussia luciferase reporter, 24 h; active compounds read low; activity change, negative = inhibition, % (test concentration not listed); AID 1224904; 37,000 tested, 0.8% active;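 active = mean inhibition of at least 10% in the main channel, exceeding the control channel by a set limit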;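 also: 0% = median of neutral control wells and -100% = median of positive control wells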
* hit, by the source's call; ! = not active in a repeat.

SMILES | DUX4 txn inh
C[C@@H](O)C#Cc1ccc([C@H]2[C@@H](CO)N3CCCCN(C(=O)c4ccc5c(c4)OCO5)C[C@@H]23)cc1 | 22
COCC(=O)N1CC(=O)N2[C@H](CO)[C@H](c3ccc(C#Cc4cccnc4)cc3)[C@H]2C1 | -22*
CC=Cc1ccc2n(c1=O)C[C@H]1[C@H](CO)[C@@H](C(=O)N[C@H](C)c3ccccc3)N(C)[C@@H]21 (mixture of isomers) | 0
O=C(Cc1ccccc1)N1CC(=O)N2[C@H](C1)[C@@H](c1ccc(C#CCc3ccccc3)cc1)[C@@H]2CO | -34*
C[C@H]1CN([C@@H](C)CO)C(=O)CCCn2nncc2CO[C@@H]1CN(C)Cc1ccc2c(c1)OCO2 | 6
O=C(C1CCOCC1)N1C[C@@H]2[C@H](c3ccccc31)[C@H](CO)N2Cc1ccccc1F | -4
O=C(c1ccc(F)cc1)N1CC[C@H]2[C@H](CO)Nc3ccc(C#Cc4ccccc4F)cc3[C@H]21 | 0
CCC(=O)N1[C@H](CO)[C@@H](c2ccccc2)C12CN(C(=O)Cc1ccccc1)C2 | 2
O=C(C[C@H]1CC[C@H]2[C@@H](COC[C@@H](O)CN2C(=O)c2ccccc2F)O1)NCc1ccc(Cl)cc1 | 4
CC(=O)N(C)C[C@H]1Oc2cc(C#Cc3ccc(F)cc3)ccc2S(=O)(=O)N([C@H](C)CO)C[C@@H]1C | -2
COCC#Cc1ccc([C@@H]2[C@H]3CN(Cc4cccnc4)CCCCN3[C@H]2CO)cc1 | 6
Cc1noc(C)c1NC(=O)Nc1ccc2c(c1)C(=O)N([C@@H](C)CO)C[C@H](C)[C@H](CN(C)S(=O)(=O)c1ccc(F)cc1)O2 | -1
COc1ccccc1-c1ccc([C@@H]2[C@@H](CO)N3CCCCN(Cc4ccncc4)C[C@@H]23)cc1 | 5
C/C=C/c1ccc([C@H]2[C@@H](CO)N(S(C)(=O)=O)[C@@H]2CN(C(C)=O)C(C)C)cc1 | 6
Cc1ccc(S(=O)(=O)NCC[C@H]2CC[C@H](NC(=O)CCN3CCCCC3)[C@H](CO)O2)cc1 | -4
Cc1ccccc1-c1ccc(C2[C@H]3CNC[C@@H]2N3Cc2ccccn2)cc1 (some centres undefined) | 18
C[C@@H]1CN([C@H](C)CO)C(=O)c2c(c3ccccc3n2C)-c2ccccc2CO[C@H]1CN(C)Cc1ccccc1C(F)(F)F | -49*
O=C(NC1CCC1)[C@H]1[C@H](CO)[C@H]2Cn3c(ccc(-c4cncnc4)c3=O)[C@H]2N1C(=O)NC1CCCC1 | 1
C[C@H]1CN([C@@H](C)CO)C(=O)c2ccccc2-c2ccccc2CO[C@H]1CN(C)Cc1cccc2c1OCCCO2 | 0
C[C@@H]1CN([C@H](C)CO)C(=O)CCCn2nncc2CO[C@@H]1CN(C)S(=O)(=O)c1ccccc1C#N | 1
Cc1ccc(-c2ccc([C@@H]3[C@@H](CO)N4CCCCN(S(=O)(=O)c5ccccc5C)C[C@H]34)cc2)cc1 | -25*
CN1c2ccc(Br)cc2[C@H]2[C@H](CCN2C(=O)c2cccc(F)c2)[C@H]1CO | -9
C[C@H](CO)N1C[C@H](C)[C@@H](CN(C)Cc2ccc(Cl)c(Cl)c2)Oc2ccc(NC(=O)Nc3cccc4ccccc34)cc2C1=O | 3
CC(=O)N(C)C[C@@H]1[C@@H](c2ccc(-c3cccc(C#N)c3)cc2)[C@H](CO)N1C(C)=O | -1
CCCNC(=O)N1C[C@@H]2N[C@H](C1)C2c1ccc(-c2cccc(F)c2)cc1 (some centres undefined) | -43*!
SMILES | DUX4 txn inh
CN1C(=O)c2cc(NS(=O)(=O)c3ccc(F)cc3)ccc2OC[C@@H]2O[C@H](CC(=O)NCC(F)(F)F)CC[C@H]21 | -1
COc1cccc(CN2CCCCN3[C@H](C2)[C@@H](c2ccc(C#Cc4cccnc4)cc2)[C@@H]3CO)c1 | -17*
COc1ccc2c3c([nH]c2c1)[C@H](CO)N(C(=O)Nc1ccc(F)cc1)CC31CN(CC2CC2)C1 | 2
C[C@@H]1CN([C@@H](C)CO)C(=O)c2ccccc2-c2ccccc2CO[C@@H]1CN(C)C(=O)Nc1cccc(C(F)(F)F)c1 | 4
CN(C)C(=O)C[C@H]1CC[C@@H]2[C@@H](COc3ccc(NC(=O)c4ccc(F)cc4)cc3C(=O)N2C)O1 | 5
Cc1ccccc1S(=O)(=O)N(C)C[C@H]1OCc2cnnn2CCCC(=O)N([C@@H](C)CO)C[C@H]1C | -2
COc1ccc(C#Cc2ccc3c(c2)[C@H]2[C@H](CCN2C(=O)c2cccc(F)c2)[C@@H](CO)N3)cc1 | 11
C[C@@H]1CN([C@H](C)CO)C(=O)c2ccccc2-c2ccccc2CO[C@@H]1CN(C)C(=O)c1ccncc1 | 6
CCCNC(=O)[C@H]1[C@H](CO)[C@H]2Cn3c(cccc3=O)[C@@H]1N2C(=O)C1CCCC1 | 5
O=C(C1CCOCC1)N1C[C@@H]2N[C@H](C1)C2c1ccc(-c2cncnc2)cc1 (some centres undefined) | 19
O=C(Nc1cccc(F)c1)N1CCCCN2[C@H](C1)[C@@H](c1ccc(C#Cc3cccnc3)cc1)[C@@H]2CO | 0
CC(=O)NC[C@H]1[C@@H](c2ccc(C#Cc3ccccc3F)cc2)[C@@H](CO)N1C(C)=O | 2
Fc1ccccc1-c1ccc(C2[C@@H]3CN(Cc4ccccn4)C[C@H]2N3)cc1 (some centres undefined) | -22*!
COc1ccccc1CN1[C@H](CO)[C@H](c2ccccc2)C12CN(C(C)=O)C2 | 3
